In PubChem BioAssay (NCI):
Compounds without any hit were thinned out: in the full panel of roughly 83,000, 20% have a hit.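 Interpretation: 100, growth as untreated; towards 0, rising growth inhibition; 0, no net growth; 0 to -100, cell death. Compounds scoring below 10 were considered active.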 The source made the active and inactive calls.

Tested on: OVCAR-5 ovarian
Experiment: NCI-60 one-dose screen, 48 h (100 = growth as untreated, 0 = no growth, -100 = all killed)
Conditions: 10 µM unless noted
Procedure: Growth inhibition of the OVCAR-5 human tumor cell line is measured as a screen for anti-cancer activity. Cells are grown in 96 well plates and exposed to the test compound for 48 hours. Compounds are tested at a single concentration, which is 10^-5 M for most compounds. The reported endpoint is percent growth (GI% or GIPRCNT), where numbers from 0 - 100% represent growth inhibition, and numbers from -100% - 0 represent cell death. For example, a value of 40 represents 60% growth inhibition. A value of 0 means no net growth occurred over the course of the experiment. A value of -40 indicates 40% of cells at the beginning of the experiment died by the end of the experiment. A value of -100 means all cells are dead at the end of the experiment.
NCI-60 Human Tumor Cell Lines Screen was performed using the standard one-dose NCI protocol, which is described in more detail at https://dtp.cancer.gov/discovery_development/nci-60/default.htm.
Compounds with GIPRCNT values below 10 were considered active. Activity score was based on GIPRCNT using the following formula: […]
Score is 0 for GIPRCNT values of 100 or above, 50 for GIPRCNT values of 0, and 100 for GIPRCNT values of -100.

SMILES	growth
OC1(c2ccccc2)c2ccccc2N(c2ccccc2)c2ccc(Cl)cc21 (stereo not given)	-72.3% (active)
N#Cc1nn(-c2cc(=O)[nH]c3ccc(Br)cc23)c(N)c1C#N	103% (inactive)
CC/C(=C(\c1ccc(Cl)cc1)c1ccc(OCCN2CCCCC2)cc1)c1ccc(O)cc1	70.4% (inactive)
O=C(/C=C/c1ccccc1)N(C1CCCCC1)C1CCCCC1	106% (inactive)
CCOC(=O)C#Cc1c(C(=O)OCC)nnn1[C@@H]1O[C@H](COC)[C@@H](OC)[C@H]1OC	90.1% (inactive)
Cc1nc2sc(C(=O)Nc3cccc(Cl)c3C)c(N)c2cc1C(=O)/C=C/c1ccccc1	8.98% (active)
O=C(/C=C/C12c3ccccc3C(c3ccccc31)C1C(=O)NC(=O)C12)c1ccc(Cl)cc1Cl (stereo not given)	37.6% (inactive)
CCOc1ccc(/C=C/C(=O)c2cccc(OCCCOc3cccc(C(=O)/C=C/c4ccc(OCC)cc4)c3)c2)cc1	107% (inactive)
C=CN(C(=O)N1CCN(c2cc3c(cc2F)c(=O)c(C(=O)O)cn3C2CC2)CC1)c1nc(-c2ccccc2)cs1	102% (inactive)
COC1C(O)CC(OC2CC(OC3CC(O[C@@H]4C(=O)c5c(cc6cc(OC7CC(OC8CC(O)C(O)C(C)O8)C(O)C(C)O7)c(C)c(O)c6c5O)CC4[C@H](OC)C(=O)C(C)=O)OC(C)C3O)OC(C)C2O)OC1C (stereo not given in full)	13.9% (inactive)
COc1ccc(C(=O)/C=C/c2ccccc2)cc1S(N)(=O)=O	101% (inactive)
Cc1nc([P+](c2ccccc2)(c2ccccc2)c2ccccc2)c(N2CCCCC2)o1	54.1% (inactive)
CCn1cc(C(=O)O)c(=O)c2cc(F)c(N3CCN(CC(=O)Nc4ccccc4)C(C)C3)c(F)c21 (stereo not given)	98.3% (inactive)
CN(C)CCCNC(=O)c1cncnc1Nc1ccc2c(ccn2Cc2cccc(F)c2)c1	97.5% (inactive)
COc1ccc(C/C(C)=C(\c2ccc(Cl)cc2)c2ccc(OCCCN(C)C)cc2)cc1	70.8% (inactive)
CN1C(=O)/C(=C/c2ccc(C(=O)Nc3ncc(Cc4cccc(C(F)(F)F)c4)s3)cc2)SC1=S	60.8% (inactive)
CCOC(=O)c1cnn(CC(C)O)c1NC(=O)NCc1ccccc1C(F)(F)F (stereo not given)	102% (inactive)
CCN(CC)CCOc1ccc2c(-c3ccccc3)c(-c3ccc(OC)cc3)c(=O)oc2c1	91.6% (inactive)
Clc1ccc(-c2cc(-c3ccccc3)nc(N3CCN(CCCNc4ccnc5cc(Cl)ccc45)CC3)n2)cc1	33.5% (inactive)
CC1(C)N=C(N)N=C(N)N1c1cc(Cl)ccc1Cl	59.2% (inactive)

SMILES	growth
COc1ccc2c(c1)CC[C@@H]1[C@@H]2CC[C@]2(C)C3C(=CC(COC(C)=O)C4C(=O)N(c5ccc(Cl)cc5)C(=O)C43)C[C@@H]12 (stereo not given in full)	78.4% (inactive)
COc1ccc(CN2C(=O)OC(C)(COC(C)=O)C2=O)cc1 (stereo not given)	97.2% (inactive)
COC12C=C/C(=C(/C(=O)OCc3cncnc3)C(=O)CCCCCCCCC3(OC)C=C/C(=C(/C(=O)OCc4cncnc4)C(=O)CCCCCCCC1)O3)O2	-25.6% (active)
O=C1NC(=O)C(c2coc3cc(Br)ccc23)=C1c1c[nH]c2ccccc12	87.3% (inactive)
O=C(Nc1cc(Cl)cc(Cl)c1)Oc1c(Cl)c(Cl)c(Cl)c(Cl)c1Cl	87.3% (inactive)
CSc1nc(-c2ccco2)c(C#N)c(=O)n1C	109% (inactive)
Oc1c(I)cc(I)cc1CN(Cc1ccccn1)Cc1ccccn1	55.1% (inactive)
COc1ccc(-c2nc3ccc(C)cc3c3c2c(=O)n(C)c(=O)n3C)cc1OC	97% (inactive)
O=C(Nc1cccnc1Nc1ccccc1)c1cn(Cc2cccc(Oc3ccccc3)c2)nn1	103% (inactive)
c1cc(OCCN2CCCC2)ccc1CNc1ccc2nc(CCC3CCCCC3)[nH]c2c1	67.5% (inactive)
CN1CCOCCN(C)Cc2ccc3ccc(cc3c2)CN(C)CCOCCN(C)Cc2ccc3ccc(cc3c2)C1	134% (inactive)
Nc1ncnc2c1N=C(c1ccc(F)cc1)CC(c1cccc(Nc3ccnc4cc(Cl)ccc34)c1)N2 (stereo not given)	107% (inactive)
COc1ccc(/C=N/Nc2c3ccccc3nc3ccccc23)cc1	111% (inactive)
CCCC(O)Cn1ncc(C(=O)OCC)c1NC(=O)NCc1cccc(C(F)(F)F)c1 (stereo not given)	107% (inactive)
CN1CC(c2ccc(Br)cc2)C(C(=O)c2ccc(Br)cc2)C12C(=O)Nc1ccccc12 (stereo not given)	82.1% (inactive)
N#Cc1c(-c2cccc(Cl)c2)cc(-c2cccnc2)[nH]c1=O	98.4% (inactive)
Cc1cc(=O)n(C(=S)Nc2ccc(Cl)cc2)c2cc(O)ccc12	101% (inactive)
Cc1ccc(Cc2cnc(NC(=O)/C=C/c3ccc(C)o3)s2)cc1	60.3% (inactive)
CC1=C2CC/C(C)=C/CC[C@]3(C)O[C@H]3CC/C(C)=C/[C@H]2OC1	81.3% (inactive)
O=C(NNc1nc2cc(F)ccc2n2c(CN3CCOCC3)ccc12)c1ccccc1	28.9% (inactive)
